The values below come from PubChem BioAssay AID1051 (The Scripps Research Institute Molecular Screening Center, 2008).

The campaign covered roughly 99,000 compounds. About 340 (0.34%) were called active. The sample as a whole holds a higher share of actives than the screen did. Values without a mark were called inactive. Cut-off read from the data, not from the text of the source: active = TR-FRET ratio above about 2300; inactive = the rest.

The test is described as follows: TR-FRET detection interference compounds, primary screen, artefact control for PPARgamma SRC-1 recruitment agonists, biochemical, TR-FRET emission ratio (AID 1051). The settings on record: TR-FRET detection artefact counter-screen, at 8 µM, active compounds read high. (In TR-FRET formats the signal depends on donor and acceptor labels being close together.)
Take `COc1cc(-n2c(=S)[nH]c3ccc(C)cc3c2=O)c(Cl)cc1Cl`: the TR-FRET ratio is 2560 (active).
For `CCOP(=O)(OCC)C(NC(=O)c1ccc(C)cc1)C(Cl)(Cl)Cl` (stereo not given) the value was 1720.
For `O=C1N=c2ccccc2=C/C1=C\c1c(O)[nH]c(=S)[nH]c1=O` the value was 1870; for `COc1ccc(C2N3CC(C)(C)CN23)cc1` (stereo not given), 1740; for `OCC#CC[N+]1(CC#Cc2ccccc2)CCCC1`, 1790.
